Growth inhibition data for 21 molecules are collected here from PubChem BioAssay (NCI).

Assay [1] in a line: NCI Yeast Anticancer Drug Screen. Data for the rad50 strain (AID 155).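 Further: 0% = growth of vehicle-only cultures of the same strain.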 Conditions: S. cerevisiae rad50 strain growth inhibition; at 50.0 µM; active compounds read high. The essentials: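 Readout: growth inhibition relative to vehicle-treated cultures. Compound exposure was carried out in a genetically defined yeast strain deficient in DNA damage repair.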
The nature of assay [2]: NCI Yeast Anticancer Drug Screen. Data for the mec2-1 strain (AID 157). The settings on record: S. cerevisiae mec2-1 strain, at 50.0 µM, active compounds read high. The essentials:
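Each compound was tested on mec2-1 yeast, a strain altered in DNA damage repair or cell cycle control. Growth inhibition is reported relative to vehicle.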

Assay [3] can be described thus: NCI Yeast Anticancer Drug Screen. Data for the sgs1 mgt1 strain (AID 161).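 Further: 0% = growth of cultures given vehicle only.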 The settings on record: S. cerevisiae sgs1 mgt1 strain, at 50.0 µM, active compounds read high. An outline of the steps:
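Test agents were incubated with a DNA-repair-mutant yeast strain. Growth was then read and compared against vehicle-treated controls.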

Assay [4] can be described thus: NCI Yeast Anticancer Drug Screen. Data for the cln2 rad14 strain (AID 165).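 Further: 0% = growth equal to vehicle treated cultures.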 Conditions: S. cerevisiae cln2 rad14 strain, at 50.0 µM, active compounds read high. The essentials:
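Test compounds were added to cln2 rad14 yeast cultures; inhibition of growth was then determined by comparison with vehicle treatment.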

Assay [5] in a line: NCI Yeast Anticancer Drug Screen. Data for the bub3 strain (AID 167). The settings on record: S. cerevisiae bub3 mutant strain, at 50.0 µM, active compounds read high. The essentials: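 Readout: yeast growth inhibition, expressed relative to vehicle-only wells. The test organism is a mutant strain from a panel with lesions in DNA repair or checkpoint genes.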
The nature of assay [6]: NCI Yeast Anticancer Drug Screen. Data for the mlh1 rad18 strain (AID 175). The settings on record: S. cerevisiae mlh1 rad18 strain growth inhibition; at 50.0 µM; active compounds read high. The essentials:
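Inhibition values reflect reduced growth of mutant yeast versus vehicle-treated controls following compound exposure; the mutations affect DNA damage repair.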

About 79,000 compounds went through this panel and 15% of them were active in at least one assay; those are over-represented in the sample as a whole. Values without a mark were called inactive. Active and inactive are the calls of the source. No stated cut-off is given here; in the data, active means growth inhibition above about 70%; inactive means the rest.

Consider `C[Si](C)(C)CSCCO`, for which the growth inhibition was -13.7% in assay [1]; -6.45% in assay [2]; -20.8% in assay [3]; -16.1% in assay [4]; -14.7% in assay [5]; -1.6% in assay [6].
`Nc1cccc(/C=C(/C(=O)O)c2ccc(Cl)cc2)c1`: the growth inhibition in assay [1] was 3.4%; in assay [2] it was -4.45%; in assay [3], -7.3%; in assay [4], -38.9%; in assay [5] it was -15.6%; in assay [6], 0.15%.
`CCOc1ccc(-n2c(C)c(COC(=O)NC)c(COC(=O)NC)c2C)cc1`: the growth inhibition is 16.1% in assay [1]; -5.9% in assay [2]; 68.9% in assay [3]; 3.8% in assay [4]; 67.2% in assay [5]; 92.5% (active) in assay [6].
As for `C=CCSc1nc2ccc(N=Cc3ccc([N+](=O)[O-])cc3)cc2s1`, the growth inhibition was 2.05% in assay [1]; -12.5% in assay [2]; -8.7% in assay [3]; -14.6% in assay [4]; 5.95% in assay [5]; -21.2% in assay [6].
As to `Cc1nc2c(cc1C#N)C(Nc1ccc(Cl)cc1)Oc1ccc([N+](=O)[O-])cc1-2` (stereo unspecified), the growth inhibition was -4.6% in assay [1]; -12.3% in assay [2]; 0.5% in assay [3]; -32.2% in assay [4]; -36.5% in assay [5]; -7.5% in assay [6].
Regarding `NS(=O)(=O)c1ccc(Nc2c3ccccc3nc3c(C(=O)NCCO)cccc23)cc1`, the growth inhibition in assay [1] is 51.8%; in assay [2] it was -30.2%; in assay [3] it was -15.9%; in assay [4], -3.1%; in assay [5] it was -10.6%; in assay [6], -1.9%.
`C/C(Cl)=C/CC1(C)CCCC(C)(C)CC1=O` (stereo unspecified): the growth inhibition is 6.4% in assay [1]; 7.4% in assay [2]; 1.5% in assay [3]; 2.05% in assay [4]; 1.85% in assay [5]; -10.3% in assay [6].
As to `CC(C)Oc1cc2c(cc1O)CC[C@@H]1[C@@H]2CC[C@]2(C)[C@@H](O)CC[C@@H]12`, the growth inhibition is 45.9% in assay [1]; 8.2% in assay [2]; 63.7% in assay [3]; 33% in assay [4]; 56.9% in assay [5]; 44.1% in assay [6].
As for `O=Nc1c(-c2ccccc2)nnc(-c2ccccc2)c1N=O`, the growth inhibition in assay [1] was -24.9%; in assay [2], 6.95%; in assay [3] it was -0.3%; in assay [4] it was -54.8%; in assay [5] it was 34.7%; in assay [6], -6.2%.
For `NNC(=O)c1ccccc1Cl`, the growth inhibition in assay [1] is -11.2%; in assay [2] it was -21.1%; in assay [3] it was -11.9%; in assay [4], 0.4%; in assay [5], -3.8%; in assay [6], -25.9%.
Turning to `CC1(C)CC(Nc2ccc(Nc3ccccc3)cc2)CC(C)(C)N1`, the growth inhibition is -4.35% in assay [1]; -6.3% in assay [2]; -11.3% in assay [3]; -9.8% in assay [4]; -2.1% in assay [5]; -19.8% in assay [6].
Take `O=C(c1ccccc1)N(C(=O)c1ccccc1)c1cccc[n+]1[O-]`: the growth inhibition in assay [1] was 4.4%; in assay [2], -2.25%; in assay [3], -1.75%; in assay [4], -12.2%; in assay [5], -10.2%; in assay [6], -4%.
Consider `COc1ccc2cc3n(c2c1)CCc1cc(OC)c(OC)cc1-3`, for which the growth inhibition in assay [1] was 13.6%; in assay [2] it was -10.8%; in assay [3], 5.9%; in assay [4] it was 23.9%; in assay [5], 3%; in assay [6], 14.2%.
On to `CCOC(=O)CCNc1nc(N)nc(C)c1NC=O`, for which the growth inhibition in assay [1] is -11.9%; in assay [2] it was 5.55%; in assay [3], -16.5%; in assay [4], 9.7%; in assay [5], 5.9%; in assay [6] it was 16.9%.
On to `O=C1C(c2ccccc2)=C(c2ccccc2)c2ccc(Cl)cc21`, for which the growth inhibition is 13.7% in assay [1]; 15.6% in assay [2]; 8.85% in assay [3]; 7.75% in assay [4]; 0.45% in assay [5]; 6.45% in assay [6].
With `Br/C(=N\Nc1nn[nH]n1)c1ccncc1`, the growth inhibition is -15.1% in assay [1]; 1.75% in assay [2]; -26.1% in assay [3]; -22% in assay [4]; -21.8% in assay [5]; -28.9% in assay [6].
Take `COC(=O)c1cc(C)n(C)c(=O)c1C#N`: the growth inhibition in assay [1] is 12.6%; in assay [2], 12.5%; in assay [3], -0.85%; in assay [4], 22.1%; in assay [5] it was 13.9%; in assay [6], 2.9%.
With `CC(NC(=O)OC(C)(C)C)C(=O)C(N)=O` (stereo unspecified), the growth inhibition is -16.2% in assay [1]; 2.7% in assay [2]; -27.9% in assay [3]; 19.1% in assay [4]; 8.25% in assay [5]; -11.5% in assay [6].
For `COC(=O)c1ccc(N=NN(C)COC(C)=O)cc1`, the growth inhibition is 27.4% in assay [1]; 12% in assay [2]; 11.2% in assay [3]; 18.5% in assay [4]; 10.2% in assay [5]; 18.8% in assay [6].
Turning to `Nc1n[nH]c(=S)n1Cc1ccccc1`, the growth inhibition in assay [1] was -21.8%; in assay [2], -10%; in assay [3], -27.1%; in assay [4], -18.2%; in assay [5], -14.6%; in assay [6], -10.7%.
Take `COc1c(C(=O)O)[nH]c(=O)[nH]c1=O`: the growth inhibition in assay [1] is 4.85%; in assay [2], -30.1%; in assay [3], 5.8%; in assay [4] it was -5.65%; in assay [5] it was -14.3%; in assay [6], -5.5%.
